Shown are actives, neighbours in structure and some others; about 2.4% of the full set was active somewhere.
Platelet DG rel: modulates dense granule release in human platelets; inhibition, %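 (compounds screened at 7.5 µM in platelet-rich plasma)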; 300,000 compounds, 0.22% hits; AID 1663; human platelet-rich plasma, SFLLRN dense granule ATP release, luminescence;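 active = mean replicate score, as percent of positive control, at or above 50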
SENP8 block-1: blocks human SENP8 cleavage of Nedd8 substrate | Q96LD8 | recombinant SENP8, Nedd8 substrate fluorescence | inhibition, % at 20 µM | 360,000 compounds, 0.64% hits | AID 602440; in the data active = inhibition mostly above about 40%, no sharp cut-off; inactive = mostly below about 27%
Target sequence (Q96LD8 whole entry, looked up): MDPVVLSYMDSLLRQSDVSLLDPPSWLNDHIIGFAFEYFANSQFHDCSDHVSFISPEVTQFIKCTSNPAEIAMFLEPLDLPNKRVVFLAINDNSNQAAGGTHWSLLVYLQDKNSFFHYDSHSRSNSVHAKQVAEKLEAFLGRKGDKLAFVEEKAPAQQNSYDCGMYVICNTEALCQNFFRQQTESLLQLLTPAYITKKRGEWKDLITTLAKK
SENP6 block: blocks the human protease SENP6; Q9GZR1; Recombinant SENP6 catalytic domain, aminoluciferin luminescence; inhibition, % at 10 µM; 330,000 compounds, 1.8% hits; AID 2599;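 active = inhibition above about 50% at the single tested dose, limit read from the data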;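 also: plate controls were DMSO wells with enzyme for no effect and DMSO wells lacking enzyme for full effect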
SENP8 block-2: inhibitors of human SENP8 protease. purified SENP8, Z-RLRGG-aminoluciferin cleavage, luminescence. inhibition, % at 10 µM. 330,000 compounds, 1.2% hits. AID 2540; in the data active = inhibition above about 50%
SENP7 inh: SENP7 protease inhibition; recombinant SENP7, Z-RLRGG-aminoluciferin luminescence, 40 min; inhibition, % at 5 µM; 330,000 compounds, 1.5% hits;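 active = inhibition above about 50% at the single test dose, limit read from the data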;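 also: plate controls were DMSO with enzyme for no effect and no enzyme buffer wells for full effect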
Target sequence (Q9BQF6 706-1050 limits assumed): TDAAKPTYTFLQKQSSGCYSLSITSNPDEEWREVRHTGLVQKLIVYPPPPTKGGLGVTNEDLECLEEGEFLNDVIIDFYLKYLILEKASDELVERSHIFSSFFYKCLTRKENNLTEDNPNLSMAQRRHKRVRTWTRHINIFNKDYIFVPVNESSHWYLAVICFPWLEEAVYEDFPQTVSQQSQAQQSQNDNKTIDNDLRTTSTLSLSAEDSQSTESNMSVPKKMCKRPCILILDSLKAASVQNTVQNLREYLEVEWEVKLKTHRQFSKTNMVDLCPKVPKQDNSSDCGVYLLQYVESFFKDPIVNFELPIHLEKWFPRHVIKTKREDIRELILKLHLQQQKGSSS
SENP8 conf: confirmation of human SENP8 protease inhibitors | shares compounds with SENP7 inh | Recombinant SENP8, Z-RLRGG-aminoluciferin luminescence, 60 min | inhibition, % at 12.5 µM | 6,200 compounds, 40% hits | AID 488912;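 active = mean inhibition across replicates above about 50%, limit read from the data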
SENP6 confirm: human SENP6 inhibition, confirmed; recombinant SENP6, Z-RLRGG-aminoluciferin luminescence; AID 488915; 6,200 compounds, 58% hits; inhibition, % at 12.5 µM; shares compounds with SENP7 inh
SENP7 confirm: confirmation of human SENP7 protease inhibitors; shares compounds with SENP7 inh; recombinant SENP7, Z-RLRGG-aminoluciferin luminescence, 40 min; inhibition, % at 12.5 µM; 6,200 compounds, 69% hits; AID 488917
Casp3 SENP sel: caspase-3 inhibition (SENP selectivity assay) | shares compounds with SENP7 inh | purified caspase-3, Z-DEVD-aminoluciferin luminescence, 60 min | inhibition, % at 12.5 µM | 6,200 compounds, 60% hits | AID 488918;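 active = mean inhibition above about 50%, limit read from the data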;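 also: plate controls were enzyme with DMSO for no effect and wells without caspase-3 for full effect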
Luc interf: counter-screen for SENP inhibitors: luminescence interference. shares compounds with SENP7 inh. Pre-incubated SENP8/Z-RLRGG-aminoluciferin, luciferase luminescence interference. inhibition, % at 12.5 µM. 6,200 compounds, 39% hits. AID 488919;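 active = mean inhibition above about 50% when retested at one dose, limit read from the data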;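 also: plate controls were DMSO wells with completed reaction for no effect and substrate without enzyme for full effect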
Numbers without * were called inactive; · = no result given.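 The calls were made as follows, unless noted: active = mean inhibition above about 50% in the one-dose retest (limit read from the data); inactive = the rest.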

SMILES | Platelet DG rel | SENP8 block-1 | SENP6 block | SENP8 block-2 | SENP7 inh | SENP8 conf | SENP6 confirm | SENP7 confirm | Casp3 SENP sel | Luc interf
CCN(CC)S(=O)(=O)c1cccc(NC(=O)/C=C/c2ccc([N+](=O)[O-])cc2)c1 | -4.0 | 14.6 | 9.5 | -1.2 | 6.0 | · | · | · | · | ·
Cc1ccc(O)c(NC(=O)c2ccc3c(c2)C(=O)N(Cc2cccnc2)C3=O)c1 | 14.6 | 8.2 | 47.1 | 38.5 | 85.7* | -0.3 | 14.2 | 32.3 | 17.7 | -1.3
CCN(C(=S)Nc1cccnc1)c1cccc2ccccc12 | -5.5 | -376.2 | 86.9* | 51.4* | 54.0* | -7.5 | -3.6 | -1.1 | -1.4 | -5.2
CC(=O)c1ccc2cc3c(cc2c1)OCO3 | · | -29.5 | · | · | · | · | · | · | · | ·
Cc1nn(C)c(=O)n1-c1ccc(OCc2ccccc2)cc1 | 41.2 | 20.2 | 73.5* | 41.3 | 75.8* | 55.0* | 55.5* | 85.9* | 89.6* | 69.4*
O=C1C=C(Nc2ccc(O)cc2)C(=O)c2ccccc21 | 74.2* | 39.8 | 96.7* | 95.6* | 96.0* | 64.3* | 97.5* | 102.6* | 96.8* | 53.0*
COc1nc(SCC(=O)Nc2ccccc2Cl)nc(N(C)C)n1 | -13.4 | 11.3 | 85.5* | -3.3 | 2.5 | 12.5 | 8.3 | 2.7 | 6.6 | 13.0
Clc1cnc(N/N=C/c2cccs2)c(Cl)c1 | 0.4 | -36.4 | 9.5 | 10.3 | 3.4 | · | · | · | · | ·
Cc1nnc(SCCC(=O)Nc2nc(-c3ccccc3)ns2)s1 | 8.7 | -4.3 | 58.3* | 16.9 | -4.9 | 53.9* | 50.4* | 77.5* | 25.9 | 30.5
Nc1cc2nn(-c3ccccc3)nc2cc1Cl | 2.9 | -420.2 | · | · | · | · | · | · | · | ·
COc1ccccc1CN1CCC(n2nccc2NC(=O)CCCc2ccccc2)CC1 | 19.6 | 7.2 | -10.3 | -3.7 | 6.8 | · | · | · | · | ·
COC(=O)c1cc(C(=O)c2ccc(C(C)(C)C)cc2)c[nH]1 | 0.1 | 10.1 | 1.6 | -2.3 | 1.4 | · | · | · | · | ·
Oc1ccc(/C=N/Nc2nccnc2Cl)cc1 | 98.3* | -61.1 | 96.7* | 97.9* | 98.8* | 98.5* | 99.2* | 102.4* | 98.2* | 97.9*
O=S(=O)(O)c1cccc(N=Nc2c(O)ccc3ccccc23)c1 | 17.0 | 23.5 | 98.6* | 94.5* | 92.4* | 98.0* | 98.7* | 101.9* | 96.8* | 96.5*
O=C(Nc1ccc(Cl)cc1)c1ccc(Br)cc1F | 0.4 | 13.9 | 50.7* | 44.4 | 49.8 | 19.9 | 40.0 | 40.5 | 40.5 | 8.5
Cc1cc(C)c2oc(-c3cccc(N)c3)nc2c1 | -8.1 | -446.5 | 33.8 | 7.1 | 21.1 | · | · | · | · | ·
OCCN(CCO)c1cc2c3ccccc3ccc2c2ccccc12 | · | -473.0 | · | · | · | · | · | · | · | ·
Clc1ccc(CN=C2Nc3ccccc3CS2)cc1 | 1.2 | 11.3 | 69.5* | 44.3 | 59.9* | 65.6* | 67.6* | 87.2* | 48.2 | 79.7*
O=C(Nc1ccc2ccccc2c1)c1ccccc1O | 2.9 | -130.1 | 99.1* | 95.5* | 96.3* | 93.5* | 96.5* | 102.1* | 92.1* | 64.0*
O=C(OCc1csc(-c2ccccc2)n1)c1cccs1 | -8.9 | 20.0 | 95.5* | 91.5* | 96.3* | 96.7* | 97.4* | 101.3* | 91.4* | 90.3*
FC(F)(F)c1ccc(Cl)c(Nc2nnc(-c3ccncc3)s2)c1 | · | -338.4 | · | · | · | · | · | · | · | ·
Fc1cccc(/C=N/Nc2nncc3ccccc23)c1 | 23.8 | 19.1 | 92.2* | 89.8* | 95.5* | 78.2* | 94.1* | 98.2* | 88.6* | 60.8*
O=C(O)C1CC=C(Cl)CC1C(=O)NC1CCCCC1 (configuration not stated) | -8.1 | -0.3 | -26.4 | 0.5 | -0.2 | · | · | · | · | ·
CC1(C(=O)NS(=O)(=O)c2cccs2)CCN1C(=O)C1CC1 (configuration not stated) | · | 4.2 | · | · | · | · | · | · | · | ·
O=C(O)CCN1C(=O)/C(=C\c2ccc(OCc3ccccc3)c(OCc3ccccc3)c2)SC1=S | 0.2 | 5.7 | -1.7 | 13.9 | 4.3 | · | · | · | · | ·
SMILES | Platelet DG rel | SENP8 block-1 | SENP6 block | SENP8 block-2 | SENP7 inh | SENP8 conf | SENP6 confirm | SENP7 confirm | Casp3 SENP sel | Luc interf
Cn1cccc1/C=C1\CCc2ccccc2C1=O | 67.2* | -11.6 | 100.2* | 95.4* | 42.6 | 97.5* | 98.3* | 101.6* | 96.8* | 96.0*
O/C(=C\c1ccc2ccccc2n1)c1ccc(O)cc1O | 25.6 | 28.3 | 91.3* | 92.8* | 92.3* | 95.4* | 95.8* | 101.7* | 92.1* | 47.0
CC1(C(=O)NS(=O)(=O)c2cccc(C#N)c2)CCN1C(=O)Cc1ccccc1 (configuration not stated) | · | 13.0 | · | · | · | · | · | · | · | ·
Fc1ccccc1/C=C/c1ccc2ccccc2n1 | 41.9 | -88.9 | 10.7 | 95.5* | 100.4* | 99.8* | 100.9* | 103.7* | 98.8* | 99.4*
Cc1cc(C(=O)N2CCC2(C)C(=O)Nc2cccc3ccccc23)nn1C (configuration not stated) | · | 14.7 | · | · | · | · | · | · | · | ·
COn1c(-c2ccccc2)nc2ccc(Cl)cc21 | 9.0 | -22.0 | 54.4* | 21.9 | 23.5 | 39.0 | 38.7 | 71.7* | 39.3 | 43.8
NCC1C2CCC(O2)C1CO (configuration not stated) | · | 16.9 | · | · | · | · | · | · | · | ·
CCc1ccc(NC(=O)c2noc3c2CCC3)cc1 | 3.2 | 12.7 | 88.0* | 70.3* | 60.0* | 79.7* | 80.1* | 96.5* | 84.1* | 81.4*
O=C1C(Nc2ccccc2)=C(N2CCCCC2)C(=O)c2ccccc21 | 2.9 | 83.1* | 85.7* | 58.6* | 61.4* | 62.8* | 79.0* | 58.3* | 95.0* | 6.5
CCN(c1ccccc1)c1cc2ccccc2c(=O)[nH]1 | -26.7 | -200.8 | 87.6* | 92.1* | 86.2* | 19.9 | 61.1* | 43.4 | 16.6 | -3.3
O=C(CN1c2ccccc2Sc2ccccc21)NNC(=O)Nc1cccc(Cl)c1 | 3.2 | -4.0 | -55.9 | -7.4 | -10.7 | · | · | · | · | ·
O=S(c1ccc2ccccc2c1)c1cnns1 (configuration not stated) | · | 43.6* | -4.2 | 1.1 | 2.7 | · | · | · | · | ·
CCCNC(=O)NC(=O)CSc1nc2ccccc2c(=O)n1Cc1ccncc1 | 4.5 | 9.0 | 11.5 | 3.2 | 3.4 | · | · | · | · | ·
CC(C)c1ccc(NC(=O)C[n+]2ccn(C3=C([O-])c4ccccc4C3=O)c2)cc1 | -1.4 | 23.8 | 36.1 | 7.5 | 15.8 | · | · | · | · | ·

Screening data from PubChem.
